Data reported in the supplement of paper PMC7261846.
Counter-ions that a name gives are not always drawn. ± gives the uncertainty stated by the source.

Tested on: Candida albicans SNY425 biofilm
Assay: biofilm OD600 with compound plus antifungal (OD600 (absorbance)); higher = more biofilm remaining
[1] = assay detail: disruption of 24-h mature biofilm (compound + antifungal for a second 24 h)
[2] = assay detail: sustained inhibition (compound + antifungal during 90-min adherence and 24-h growth)

Structure (SMILES)	biofilm OD600 [1]	biofilm OD600 [2]
CC(C)CC(=O)N[C@H](C(=O)N[C@H](C(=O)N[C@@H](CC(C)C)[C@@H](O)CC(=O)N[C@@H](C)C(=O)N[C@@H](CC(C)C)[C@@H](O)CC(=O)O)C(C)C)C(C)C [Pepstatin A] + C[C@@H]1[C@H](O)[C@@H](C)/C=C/C=C/C=C/C=C/C=C/C=C/C=C/[C@H](O[C@@H]2O[C@H](C)[C@@H](O)[C@H](N)[C@@H]2O)C[C@@H]2O[C@](O)(C[C@@H](O)C[C@@H](O)[C@H](O)CC[C@@H](O)C[C@@H](O)CC(=O)O[C@H]1C)C[C@H](O)[C@H]2C(=O)O [amphotericin B] (first compound 12.5 µM)	0.272 ± 0.0097	0.199 ± 0.011
CC(C)(C)NC(=O)[C@@H]1C[C@@H]2CCCC[C@@H]2CN1C[C@@H](O)[C@H](Cc1ccccc1)NC(=O)[C@H](CC(N)=O)NC(=O)c1ccc2ccccc2n1 [saquinavir] + OC(Cn1cncn1)(Cn1cncn1)c1ccc(F)cc1F [fluconazole] (first compound 12.5 µM)	0.255 ± 0.0074	0.112 ± 0.009
CC(C)CC(=O)N[C@H](C(=O)N[C@H](C(=O)N[C@@H](CC(C)C)[C@@H](O)CC(=O)N[C@@H](C)C(=O)N[C@@H](CC(C)C)[C@@H](O)CC(=O)O)C(C)C)C(C)C [Pepstatin A] + OC(Cn1cncn1)(Cn1cncn1)c1ccc(F)cc1F [fluconazole] (first compound 12.5 µM)	0.255 ± 0.007	0.144 ± 0.0099
CCOC(=O)c1ccc(OC(=O)CCCCCNC(=N)N)cc1 [Gabexate mesylate] + OC(Cn1cncn1)(Cn1cncn1)c1ccc(F)cc1F [fluconazole] (first compound 12.5 µM)	0.267 ± 0.013	0.116 ± 0.0062
CC(C)C[C@H](NC(=O)[C@@H](O)[C@H](N)Cc1ccccc1)C(=O)O [Bestatin·HCl] + C[C@@H]1[C@H](O)[C@@H](C)/C=C/C=C/C=C/C=C/C=C/C=C/C=C/[C@H](O[C@@H]2O[C@H](C)[C@@H](O)[C@H](N)[C@@H]2O)C[C@@H]2O[C@](O)(C[C@@H](O)C[C@@H](O)[C@H](O)CC[C@@H](O)C[C@@H](O)CC(=O)O[C@H]1C)C[C@H](O)[C@H]2C(=O)O [amphotericin B] (first compound 12.5 µM)	0.288 ± 0.0087	0.211 ± 0.0059
NCC1CCC(C(=O)N[C@@H](Cc2ccccc2)C(=O)Nc2ccc(CC(=O)O)cc2)CC1 (stereo not given in full) + C[C@@H]1[C@H](O)[C@@H](C)/C=C/C=C/C=C/C=C/C=C/C=C/C=C/[C@H](O[C@@H]2O[C@H](C)[C@@H](O)[C@H](N)[C@@H]2O)C[C@@H]2O[C@](O)(C[C@@H](O)C[C@@H](O)[C@H](O)CC[C@@H](O)C[C@@H](O)CC(=O)O[C@H]1C)C[C@H](O)[C@H]2C(=O)O [amphotericin B] (first compound 12.5 µM)	0.271 ± 0.0064	0.182 ± 0.017
Cc1cccc(C)c1OCC(=O)N[C@@H](Cc1ccccc1)[C@@H](O)C[C@H](Cc1ccccc1)NC(=O)[C@H](C(C)C)N1CCCNC1=O [lopinavir] + OC(Cn1cncn1)(Cn1cncn1)c1ccc(F)cc1F [fluconazole] (first compound 12.5 µM)	0.246 ± 0.01	0.141 ± 0.021
CCCCCCCCCC(=O)N[C@@H](CCCN=C(N)N)C(=O)N[C@H](C(=O)N[C@@H](CCCCN)C(=O)N[C@@H](CCCN=C(N)N)C(=O)CCl)C(C)C + C[C@@H]1[C@H](O)[C@@H](C)/C=C/C=C/C=C/C=C/C=C/C=C/C=C/[C@H](O[C@@H]2O[C@H](C)[C@@H](O)[C@H](N)[C@@H]2O)C[C@@H]2O[C@](O)(C[C@@H](O)C[C@@H](O)[C@H](O)CC[C@@H](O)C[C@@H](O)CC(=O)O[C@H]1C)C[C@H](O)[C@H]2C(=O)O [amphotericin B] (first compound 4 µM)	0.261 ± 0.0041	0.188 ± 0.0044
NC(N)=NCCC[C@H](NC(=O)[C@@H]1CCCN1C(=O)[C@H](N)Cc1ccccc1)C(=O)CCl + C[C@@H]1[C@H](O)[C@@H](C)/C=C/C=C/C=C/C=C/C=C/C=C/C=C/[C@H](O[C@@H]2O[C@H](C)[C@@H](O)[C@H](N)[C@@H]2O)C[C@@H]2O[C@](O)(C[C@@H](O)C[C@@H](O)[C@H](O)CC[C@@H](O)C[C@@H](O)CC(=O)O[C@H]1C)C[C@H](O)[C@H]2C(=O)O [amphotericin B] (first compound 12.5 µM)	0.291 ± 0.0073	0.213 ± 0.0082
O=c1oc(Cl)c(Cl)c2ccccc12 [3,4-Dichloroisocoumarin] + CC[C@H](C)C[C@H](C)CCCCCCCCC(=O)N[C@H]1C[C@@H](O)[C@@H](NCCN)NC(=O)[C@@H]2[C@@H](O)CCN2C(=O)[C@H]([C@H](O)CCN)NC(=O)[C@H]([C@H](O)[C@@H](O)c2ccc(O)cc2)NC(=O)[C@@H]2C[C@@H](O)CN2C(=O)[C@H]([C@@H](C)O)NC1=O [caspofungin] (first compound 12.5 µM)	0.246 ± 0.014	0.21 ± 0.014
CCCC[C@@H](C=O)NC(=O)OC(C)(C)C + OC(Cn1cncn1)(Cn1cncn1)c1ccc(F)cc1F [fluconazole] (first compound 12.5 µM)	0.243 ± 0.0054	0.117 ± 0.0068
CC(C)CC(=O)N[C@H](C(=O)N[C@H](C(=O)N[C@@H](CC(C)C)[C@@H](O)CC(=O)N[C@@H](C)C(=O)N[C@@H](CC(C)C)[C@@H](O)CC(=O)O)C(C)C)C(C)C [Pepstatin A] + CC[C@H](C)C[C@H](C)CCCCCCCCC(=O)N[C@H]1C[C@@H](O)[C@@H](NCCN)NC(=O)[C@@H]2[C@@H](O)CCN2C(=O)[C@H]([C@H](O)CCN)NC(=O)[C@H]([C@H](O)[C@@H](O)c2ccc(O)cc2)NC(=O)[C@@H]2C[C@@H](O)CN2C(=O)[C@H]([C@@H](C)O)NC1=O [caspofungin] (first compound 12.5 µM)	0.264 ± 0.01	0.18 ± 0.013
N[C@H](C(=O)O)[C@@H]1CC(Cl)=NO1 [Acivicin] + C[C@@H]1[C@H](O)[C@@H](C)/C=C/C=C/C=C/C=C/C=C/C=C/C=C/[C@H](O[C@@H]2O[C@H](C)[C@@H](O)[C@H](N)[C@@H]2O)C[C@@H]2O[C@](O)(C[C@@H](O)C[C@@H](O)[C@H](O)CC[C@@H](O)C[C@@H](O)CC(=O)O[C@H]1C)C[C@H](O)[C@H]2C(=O)O [amphotericin B] (first compound 4 µM)	0.31 ± 0.0054	0.181 ± 0.006
NCC1CCC(C(=O)N[C@@H](Cc2ccccc2)C(=O)Nc2ccc(CC(=O)O)cc2)CC1 (stereo not given in full) + CC[C@H](C)C[C@H](C)CCCCCCCCC(=O)N[C@H]1C[C@@H](O)[C@@H](NCCN)NC(=O)[C@@H]2[C@@H](O)CCN2C(=O)[C@H]([C@H](O)CCN)NC(=O)[C@H]([C@H](O)[C@@H](O)c2ccc(O)cc2)NC(=O)[C@@H]2C[C@@H](O)CN2C(=O)[C@H]([C@@H](C)O)NC1=O [caspofungin] (first compound 12.5 µM)	0.26 ± 0.0081	0.191 ± 0.024
CSCCC(C=O)NC(=O)C(CC(C)C)NC(=O)[C@H](CC(C)C)NC(C)=O (stereo not given in full) [Calpain Inhibitor II (ALLM)] + CC[C@H](C)C[C@H](C)CCCCCCCCC(=O)N[C@H]1C[C@@H](O)[C@@H](NCCN)NC(=O)[C@@H]2[C@@H](O)CCN2C(=O)[C@H]([C@H](O)CCN)NC(=O)[C@H]([C@H](O)[C@@H](O)c2ccc(O)cc2)NC(=O)[C@@H]2C[C@@H](O)CN2C(=O)[C@H]([C@@H](C)O)NC1=O [caspofungin] (first compound 12.5 µM)	0.249 ± 0.0042	0.178 ± 0.0059
CC(C)C[C@@H](C=O)NC(=O)[C@H](CC(C)C)NC(=O)[C@H](CC(C)C)NC(=O)OCc1ccccc1 + C[C@@H]1[C@H](O)[C@@H](C)/C=C/C=C/C=C/C=C/C=C/C=C/C=C/[C@H](O[C@@H]2O[C@H](C)[C@@H](O)[C@H](N)[C@@H]2O)C[C@@H]2O[C@](O)(C[C@@H](O)C[C@@H](O)[C@H](O)CC[C@@H](O)C[C@@H](O)CC(=O)O[C@H]1C)C[C@H](O)[C@H]2C(=O)O [amphotericin B] (first compound 12.5 µM)	0.29 ± 0.0045	0.209 ± 0.017
CC(C)C[C@H](NC(=O)[C@@H](O)[C@H](N)Cc1ccccc1)C(=O)O [Bestatin·HCl] + OC(Cn1cncn1)(Cn1cncn1)c1ccc(F)cc1F [fluconazole] (first compound 12.5 µM)	0.284 ± 0.013	0.163 ± 0.011
CC1CNc2c(cccc2S(=O)(=O)N[C@@H](CCCNC(=N)N)C(=O)N2CC[C@@H](C)C[C@@H]2C(=O)O)C1 (stereo not given in full) [Argatroban] + CC[C@H](C)C[C@H](C)CCCCCCCCC(=O)N[C@H]1C[C@@H](O)[C@@H](NCCN)NC(=O)[C@@H]2[C@@H](O)CCN2C(=O)[C@H]([C@H](O)CCN)NC(=O)[C@H]([C@H](O)[C@@H](O)c2ccc(O)cc2)NC(=O)[C@@H]2C[C@@H](O)CN2C(=O)[C@H]([C@@H](C)O)NC1=O [caspofungin] (first compound 12.5 µM)	0.285 ± 0.017	0.182 ± 0.0063
CC(C)CN(C[C@@H](O)[C@H](Cc1ccccc1)NC(=O)O[C@H]1CCOC1)S(=O)(=O)c1ccc(N)cc1 [amprenavir] + OC(Cn1cncn1)(Cn1cncn1)c1ccc(F)cc1F [fluconazole] (first compound 12.5 µM)	0.264 ± 0.0069	0.16 ± 0.011
CCOC(=O)[C@H](CCc1ccccc1)N[C@@H](C)C(=O)N1CCC[C@H]1C(=O)O [Enalapril] + OC(Cn1cncn1)(Cn1cncn1)c1ccc(F)cc1F [fluconazole] (first compound 12.5 µM)	0.258 ± 0.0055	0.157 ± 0.015
